# HT1080NT lethal: kills 2HG-producing HT-1080-NT fibrosarcoma cells. HT-1080-NT fibrosarcoma viability, CellTiter-Glo ATP luminescence, 48 h. Potency, µM (titrated, usually from 46.1 µM), for the others: top-dose activity, negative = less viability, actives largely listed as cytotoxic. actives 1.6% (n = 360,000). AID 686970;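 note: NT is the 2HG producing partner of a matched IDH1 knockdown line; potency is the fitted concentration of half-maximal effect; 0% = DMSO-treated cells and -100% = media-only wells without cells; nearly all actives have a fitted effect of over 55% in size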
#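 Viability by CellTiter-Glo luminescence after 48 h compound exposure at 37C of HT-1080-NT cells (750/well, RPMI, 5% FBS). % activity scaled between DMSO wells and medium-only wells, then curve-fitted and categorized by curve class.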
# HT1080 IDH1KD tx: HT-1080 IDH1 knockdown cell toxicity (counter line); HT-1080 IDH1 knockdown viability, ATP luminescence, 48 h; Potency, µM (series often up to 46.1 µM), for the others: at the highest dose activity, negative = toxicity, hits mostly cytotoxic; actives 2% (n = 360,000);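 note: potency is the fitted concentration of half-maximal effect; 0% = DMSO wells and -100% = cell-free medium wells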
#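 IDH1KD HT-1080 cells, 750/well, RPMI + 5% FBS; compound pinned after 2 h settling; 48 h, 37 °C; CellTiter-Glo luminescence; % activity normalised to DMSO and no-cell wells; curves fitted, classed by r2 and efficacy.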
# uPA generation: inhibitors of cell surface uPA generation. cell surface uPA generation assay, qHTS. Potency, µM (titrated, usually from 38.3 µM), for the others: at the top dose activity change, negative = inhibition, hits mostly inhibitors. actives 0.31% (n = 330,000); active = well fitted inhibition curve with a large enough effect; inconclusive = small, poorly fitted or top-dose-only effect; inactive = no such curve, though single readings can be large or run the other way; tested in mouse RAW 264.7 cells; note: potency is the fitted concentration of half-maximal effect; nearly all actives have a fitted effect of over 55% in size
# TDP1 cell noCPT: qHTS for Inhibitors of human tyrosyl-DNA phosphodiesterase 1 (TDP1): qHTS in cells in absence of CPT | DT40 Tdp1-/- hTDP1 cells, no CPT, ATP luminescence, 48 h | Potency, µM (doses to about 46.2 µM), inactives show at the highest dose activity change, negative = growth inhibition, actives largely listed as inhibitors | AID 686978, 2013 | actives 15% (n = 420,000); note: potency is the fitted concentration of half-maximal effect; nearly all actives have a fitted effect of over 55% in size
#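 DT40 Tdp1-/-;hTDP1 cells, no CPT (DMSO vehicle only), 400 cells/well; compounds pin-transferred; ≥48 hr, 37 °C; CellTiter-Glo 30 min RT dark, luminescence read.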
# TDP1 cell CPT: DT40-hTDP1 cell growth loss with CPT; chicken DT40 Tdp1-/-;hTDP1 cells + 20 nM CPT, ATP luminescence, 48 h; Potency, µM (highest dose often 46.2 µM), for the others: at the highest dose activity change, negative = growth inhibition, usual class: inhibitors; actives 12% (n = 420,000); AID 686979; note: potency is the fitted concentration of half-maximal effect; nearly all actives have a fitted effect of over 55% in size
#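 Chicken DT40 Tdp1-/- cells complemented with human TDP1, 400 cells/well, exposed to compounds plus 20 nM camptothecin for at least 48 h at 37 C; viability read as ATP content by CellTiter-Glo luminescence.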
# IL1B secr inh: blocks inflammasome-driven IL-1 beta release | THP-1 LPS/ATP IL-1B secretion, AlphaLISA, 16 h; stronger effect = lower value | activity change, % at 57.5 µM | actives 4.7% (n = 360,000); in the data active = activity change below about -50%; inconclusive = mostly about -30% to -49%
#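 Secreted IL-1B measured by AlphaLISA bead assay after 16 h compound exposure of THP-1 cells; compounds (final up to 57.5 uM) added 1 h before LPS (250 ng/mL) and ATP (1.25 mM) stimulation; lower signal means less secretion.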
# The depositor's hits bear a star; ? = inconclusive; . = not tested or not shown; [ ] = another dose, or the depositor's remark. Most compounds without a hit are left out; they make up all but 19% or so of the library. Unless noted, calls come from the whole dose curve; as a rule, active = well fitted curve in the direction sought with a large enough effect; inconclusive = small, poorly fitted or top-dose-only effect, or another doubt; inactive = no such curve, though single readings can be large; an effect the other way counts as inactive or inconclusive. Unless noted, % is set by controls: 0 for no effect and ±100 for the full control effect.
SMILES,HT1080NT lethal,HT1080 IDH1KD tx,uPA generation,TDP1 cell noCPT,TDP1 cell CPT,IL1B secr inh
CCN(CC)S(=O)(=O)c1cc(C(=O)Nc2cc(C)[nH]n2)ccc1Cl,-2.4%,-0.7%,?,4.4%,-5.2%,14.1
O=C(Nc1ccc2c(c1)CCCN2C(=O)c1cccs1)c1ccc(F)c(F)c1,.,.,.,20.6µM*,16.4µM*,.
CS(=O)(=O)c1ccc2sc(NC(=O)c3cc4ccccc4o3)nc2c1,-1.6%,-11.4%,-1.7%,23.1µM*,?,-1.3
Cn1c(O)c(N=NC(N)=S)c2ccccc21,.,.,.,5.31µM*,6.68µM*,.
COc1cccc(Nc2ncc3nc(-c4cccs4)c(=O)n(C[C@H]4CCCO4)c3n2)c1,.,.,.,-18.3%,?,.
CCCCCCC1/C(=N\NC(=O)c2ccccc2)CCC1C(=O)OC (configuration not stated),-1.1%,11.0%,-7.9%,0.4%,?,-12.2
NC(=O)CC(NC(=O)Cc1ccc(Br)cc1)c1ccc(N2CCCCCCC2)c([N+](=O)[O-])c1 (configuration not stated),-21.7%,-11.6%,-29.6%,-23.2%,?,-2.0
CN(c1ccccc1)S(=O)(=O)c1ccc(C(=O)N2CCN(c3ccccc3)CC2)cc1,0.5%,3.1%,.,-13.4%,-1.8%,6.9
O=C(CSc1nc2ccccc2[nH]1)Nc1ccc2c(c1)OCCO2,-0.7%,-3.2%,-2.7%,-16.9%,?,0.8
COc1ccc(C2=NC(C)(C)Cc3cc(OC)c(OC)cc32)cc1,5.4%,3.2%,-0.4%,?,-9.8%,-0.9
CCCC(=O)Nc1cccc(OCc2cc(=O)n3cccc(C)c3n2)c1,.,.,.,-26.5%,-22.9%,.
CCCCCCn1c(=O)n2n(c1=O)[C@@H]1CN(S(=O)(=O)c3ccc(C)cc3)C[C@]1(O)[C@@H](OC(=O)NCc1ccccc1)C2,?,-20.3%,.,?,?,-71.3*
O=C1C=C(c2ccccc2)C(=O)N1Nc1ccccc1,-5.4%,?,-19.9%,5.8µM*,4.11µM*,-101.3*
c1ccc(-c2ccccc2OCCCN2CCOCC2)cc1,3.6%,-2.2%,9.9%,-28.2%,-21.4%,-0.5
CCCC(=O)N=c1sc2c(OC)ccc(OC)c2n1C,29.0%,19.1%,-2.0%,-10.9%,-25.2%,12.7
CCOc1cc(/C=C(\CC(=O)O)c2nc3ccccc3s2)ccc1OCC(=O)Nc1cccc(C(F)(F)F)c1,-8.5%,-15.2%,6.9%,?,?,-8.0
COCCNC(=O)C1(C)CCCN(C(=O)c2cc(F)cc(F)c2)C1 (configuration not stated),0.0%,18.0%,.,17.5%,3.7%,13.8
CS(=O)(=O)N1CCN(c2ccc(NC(=O)c3ccc([N+](=O)[O-])o3)cc2)CC1,?,?,?,7.31µM*,2.59µM*,-96.8*
Cc1ccc2cccc(OCCCOc3ccccc3F)c2n1,-4.6%,-7.4%,7.9%,?,?,-56.3*
CC1CCCCN1C(=O)CN1C(=O)NC2(CCCCC2C)C1=O (configuration not stated),-2.2%,-1.3%,1.0%,-9.8%,-13.5%,-3.5
Cc1ccc(C2(c3ccccc3)NC(=O)N(CC(=O)NCc3ccccc3)C2=O)cc1C (configuration not stated),-20.1%,-16.5%,-19.3%,23.1µM*,?,?
CCOCN(C(=O)Cn1c(COC)nc2ccccc21)c1c(C)cccc1CC,0.6%,-1.3%,2.7%,?,?,-5.3
O=C(NCc1nc2ccccc2[nH]1)C1=C[C@H](C2CCCCC2)C[C@H](OCc2ccc(CO)cc2)O1,?,?,?,16.4µM*,11.6µM*,-12.8
CCOC(=O)C1CCCN(C2=NC(=O)/C(=C/c3ccc(O)c(OC)c3)S2)C1 (configuration not stated),7.7%,2.0%,?,?,?,8.5
COc1cc2c(=O)c(C(=O)c3ccc(F)cc3)cn(Cc3cccc(F)c3)c2cc1OC,.,.,.,16.4µM*,20.6µM*,.
SMILES,HT1080NT lethal,HT1080 IDH1KD tx,uPA generation,TDP1 cell noCPT,TDP1 cell CPT,IL1B secr inh
Cc1ccc2oc(-c3cc(NC(=O)c4oc5ccccc5c4C)ccc3Cl)nc2c1,.,.,.,-81.4%,0.0164µM*,.
COc1cc(CNCCNC(=O)c2nonc2N)ccc1OCc1ccc(Cl)cc1,?,16.4µM*,-9.7%,20.6µM*,?,-95.3*
CN(C)C(=O)c1ccc(-c2cc(C(F)(F)F)n(C)n2)s1,7.1%,9.9%,1.5%,3.9%,6.9%,0.8
Cn1c(C2=C(O)CN(Cc3ccccc3)C2=N)nc2ccccc21,-11.2%,3.7%,0.8%,1.5%,-3.5%,0.6
COc1ccc(NC(=O)CN(C)C(=O)CSc2nc3ccccc3s2)cc1,-6.5%,-6.1%,-2.5%,?,4.8%,9.7
CCOCN(C(=O)Cn1cnc2cc(C)c(C)cc21)c1c(C)cccc1CC,.,.,.,16.4µM*,20.6µM*,.
COc1ccc(NC(=S)N2CCN(C/C=C/c3ccccc3)CC2)cc1,-12.8%,-1.8%,-8.8%,?,-2.2%,-18.5
Cc1ccc(Cn2cccc2C2=NC(C)(C)CO2)cc1,.,.,.,0.1%,1.7%,.
